Shown are actives, neighbours in structure and some others; about 5.7% of the full set was active somewhere.
ATXN2 expr inh = ATXN2 expression inhibition; HEK-293 ATXN2-luciferase reporter, luminescence, 24 h; Potency, µM (top dose mostly 57 µM), for the others: at the highest dose activity change, negative = inhibition, usual class: inhibitors; hit rate 0.72% among 360,000; AID 1745845; further: potency means the concentration at half of the fitted maximal effect; on the % scale 0 is the no-effect control and ±100 the full control effect; nearly all actives have a fitted effect of over 55% in size
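qHTS (up to 57 uM final) was run with 24 h compound exposure of reporter cells at 37 °C. Each well was multiplexed: SteadyGlo luminescence measured ATXN2-luciferase expression after a fluorogenic Gly-Phe-AFC viability readout (25 uM final).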
IL-1B inflam inh = inhibitors of inflammasome signaling (IL-1 beta secretion) | THP-1 LPS/ATP IL-1B secretion, AlphaLISA, 16 h; hits give low values | activity change, % at 57.5 µM | hit rate 4.7% among 360,000; in the data active means activity change below about -50%; inconclusive means mostly about -30% to -49%; further: on the % scale 0 is the no-effect control and ±100 the full control effect
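Secreted IL-1B measured by AlphaLISA bead assay after 16 h compound exposure of THP-1 cells; compounds (final up to 57.5 uM) added 1 h before LPS (250 ng/mL) and ATP (1.25 mM) stimulation; lower signal means less secretion.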
TGFb inhibitor = blocks TGF-b signaling; HepG2 CAGA-GFP TGF-b/SMAD3 reporter, GFP fluorescence, 18 h; TGF-beta stimulated, 500 pg/mL final; Potency, µM (doses to about 46.1 µM), for inactives: at the top dose activity, negative = inhibition, most hits filed as inhibitors; hit rate 1.2% among 410,000; further: potency means the concentration at half of the fitted maximal effect; on the % scale 0 is the no-effect control and ±100 the full control effect; nearly all actives have a fitted effect of over 65% in size
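HEPG2 CAGA-GFP, 1000 cells/well; 2 h settle, 37 C; cpd via pin tool; TGF-b 500 pg/mL final; 18 h, 37 C; GFP imaging ex488/em500-530; %Activity normalised to -TGF-b and +DMSO controls; CRC fit, curve class.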
S2 tox = cell viability loss in ATXN counter-screen; S2 cells (HEK-293 line with an ATXN2-luciferase reporter) viability, CellTiter-Fluor protease fluorescence, 24 h; Potency, µM (top dose mostly 56.7 µM), usual class: cytotoxic; hit rate 0.49% among 400,000; further: potency means the concentration at half of the fitted maximal effect; nearly all actives have a fitted effect of over 40% in size
HepG2 viability = HepG2 cytotoxicity, counter-screen for TGF-b inhibitors; hit rate 0.76% among 410,000; AID 588856; Potency, µM (highest dose often 46.1 µM), for the others: at the highest dose activity change, negative = cytotoxicity, most hits filed as cytotoxic; HepG2 CAGA-GFP viability, ATP luminescence, 18 h; further: potency means the concentration at half of the fitted maximal effect
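CellTiter-Glo luminescence gave cytotoxicity after 18 hours at 37 degrees C. The cells were HepG2 CAGA-GFP in 1% FBS DMEM, stimulated with 500 pg/mL TGF-beta after compound addition. %Activity was normalised to no-cell wells (complete cell-killing) and DMSO (no toxicity), and curves were fitted and classified.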
Numbers without * were called inactive; i = inactive; u = inconclusive; x = not tested or not shown; [ ] = dose if it differs, or a comment. Unless noted, the call rests on the fitted dose curve; in most records, active means well fitted curve in the direction sought with a large enough effect; inconclusive means small, poorly fitted or top-dose-only effect, or another doubt; inactive means no such curve, though single readings can be large; an effect the other way counts as inactive or inconclusive.

SMILES	ATXN2 expr inh	IL-1B inflam inh	TGFb inhibitor	S2 tox	HepG2 viability
O=[N+]([O-])c1ccc2c(c1)C=C/C2=C\c1ccccc1	x	x	17%	x	26%
Cc1c([N+](=O)[O-])cc(N2C(=O)C=CC2=O)cc1[N+](=O)[O-]	-7%	-15	2%	i	0%
COc1cccc(F)c1C(C[N+](=O)[O-])c1c(N)n(C)c(=O)n(C)c1=O (centres undefined)	x	-100*	4µM*	20µM*	-123%
O=C(NCCc1nc2ccccc2n1CCOc1ccc2ccccc2c1)C1CCCCC1	x	x	u	x	-12%
COc1cc(C#Cc2c(-c3cncn3C)n(C)c3ccc(-c4cnc(N5CCOCC5)nc4)cc23)cc(OC)c1	u	u	-19%	i	-16%
CN1CCN(C2=Cc3ccccc3Sc3cc(F)c(Cl)cc32)CC1	u	-62*	u	u	-117%
CCOC(=O)c1cccc(Nc2nc(-c3cccnc3)nc3ccccc23)c1	u	-108*	u	u	-50%
CC(=O)Nc1ccc(NC2=CC(=O)c3ccccc3C2=O)cc1	17%	19	u	i	-27%
CC1=NC(=O)C(N=Nc2cccc(C(=O)O)c2)N1c1ccccc1 (centres undefined)	8.9µM*	13	-15%	u	-7%
Cc1ccc(Cl)cc1NC(=O)N1CCN(C)c2ncccc21	-1%	x	u	i	-42%
COCC(=O)Nc1cc(C(=O)N2CCCC2c2nccs2)c2c(c1)nc(-c1ccncc1)n2C (centres undefined)	x	x	x	i	x
CC(=O)Nc1cc(C(F)(F)F)ccc1OCCOc1ccccc1	-8%	-10	11%	i	-26%
CCN(C(=O)COC(=O)c1cc(-c2cccs2)nc2ccccc12)C1CCS(=O)(=O)C1 (centres undefined)	-16%	-54*	2%	i	-7%
CCOC(=O)CCS(=O)(=O)c1nc(-c2ccccc2)cc(C(F)(F)F)n1	u	-99*	u	x	-119%
Cc1cc(C(=O)CSc2nncs2)c(C)n1-c1ccc2c(c1)OCO2	26%	-69*	-21%	i	-22%
Cc1cc(-c2nc3cc(F)ccc3s2)ccc1N	-7%	-76*	u	i	-18%
CSc1ccc(NC(=O)NCCCN2CCC(Cc3ccccc3)CC2)cc1	x	-54*	u	x	-104%
Cc1[nH]nc(Nc2ccc(Br)cc2)c1[N+](=O)[O-]	21%	-10	-21%	i	-15%
C#CC[N+](C)(C)CCCCCCCCC	u	-68*	-29%	i	-48%
CN(CC(=O)Nc1ccc(F)c(F)c1F)C(=O)c1cc(-c2ccncc2)nc2ccccc12	1%	-16	-14%	i	-14%
O=c1c2[nH]c3ccccc3c2nc(SCc2cccc(F)c2)n1-c1ccccc1	x	x	u	x	-24%
COc1cc(NC(=O)C2=CC(c3ccc(F)cc3)=NS(=O)(=O)N2C)cc(OC)c1OC	6%	x	0%	i	3%
O=C(c1ccc(S(=O)(=O)c2ccccc2Cl)c([N+](=O)[O-])c1)N1CCCCCC1	u	-73*	u	u	-20%
COc1ccc(-c2ccc(CN3C(C(C)C)C(=O)N(Cc4cn(Cc5ccco5)nn4)CCS3(=O)=O)cc2)cc1 (centres undefined)	-5%	0	u	u	-33%
Cc1cccc(NC(=O)CSc2nc3ccccc3nc2N2CCCCC2)c1C	7%	x	14%	i	-16%
SMILES	ATXN2 expr inh	IL-1B inflam inh	TGFb inhibitor	S2 tox	HepG2 viability
CC(=O)c1ccc(N2CCN(S(=O)(=O)c3ccc4c(c3)C(Cl)(Cl)C(=O)N4)CC2)cc1	-3%	x	22µM*	i	-93%
CC1CCN(S(=O)(=O)N2CCC(C(=O)NCc3ccccc3Cl)CC2)CC1	x	x	0%	x	1%
CCCNC(=S)N1CCN(c2nc(C)nc3sc4c(c23)CCCC4)CC1	-21%	-74*	-29%	u	-19%
COc1ccc(-n2c(SCCNCCO)nc3sc4c(c3c2=O)CCCC4)cc1	u	-75*	u	u	-45%
Cc1cc(C(=O)Nn2c(C3CCCCC3)nc3ccccc3c2=O)ccc1[N+](=O)[O-]	x	51	20µM*	u	-54%
CCOc1ccc(NCc2cccn2-c2nnc(N3CCC(C(=O)NCCCN4CC(C)CC(C)C4)CC3)s2)cc1 (centres undefined)	32µM*	-82*	u	u	-87%
COc1ccc(/C=C\c2onc(C)c2S(=O)(=O)N2CCC(C(=O)Nc3cccc(OC)c3)CC2)cc1	x	x	u	x	-30%
CO[C@H]1/C=C\O[C@@]2(C)Oc3c(C)c(O)c4c(O)c(c(C=NN5CCN(C6CCCC6)CC5)c(O)c4c3C2=O)NC(=O)C(C)=CC=C[C@H](C)[C@H](O)[C@@H](C)[C@@H](O)[C@@H](C)[C@H](OC(C)=O)[C@H]1C	5.4µM*	x	11µM*	x	-41%
COc1ccc(NC(=O)C2Cc3c(-c4ccc(Cl)cc4)ccnc3O2)cn1 (centres undefined)	u	-7	5%	3.5µM*	1%
CC(C)N(c1ccccc1)c1ccc(NC(=O)CCl)cc1	u	-100*	u	27µM*	-119%
O=C(/C=C\c1cccs1)c1c(O)ccc2ccc(=O)oc12	-1%	-83*	2%	i	-34%
Cc1ccc2c(c1)-c1nc(-c3ccccc3)cc(-c3ccccc3)c1CO2	-6%	x	-9%	i	-17%
O=C(Nc1cccc(S(=O)(=O)N2CCCCC2)c1)Nc1ccc(Cl)cc1Cl	u	-87*	u	u	10%
CN(Cc1ccc(Cl)cc1)C(C(=O)NC1CCCCC1)c1cc2ccccc2o1 (centres undefined)	14%	-1	u	i	-14%
COc1ccc(N2CCC(CNC(=S)Nc3cc(C)ccc3C)C2)cc1 (centres undefined)	x	0	u	i	2%
O=C(Nc1cc(OC(=O)C(F)(F)F)c2nonc2c1OC(=O)C(F)(F)F)C(F)(F)F	x	x	u	x	-78%
O=C1CN(C(=O)Cn2ncc(Cl)c(Cl)c2=O)c2ccccc2N1	u	-106*	-18%	u	1%
CCOC(=O)C1CCN(C2=NC(=O)/C(=C/c3ccc(Cl)cc3)S2)CC1	-4%	-50*	0%	i	-5%
OCCn1cnc2c(SCc3ccccc3)ncnc21	32%	-18	-5%	i	-2%
O=C(Nc1cccc(NC(=O)c2cc([N+](=O)[O-])ccc2Cl)n1)c1cc([N+](=O)[O-])ccc1Cl	x	-100*	u	x	-53%
COc1c(Cl)cnn(-c2ccccc2)c1=O	-7%	-75*	-13%	i	0%
CCc1nc(Nc2ccc3c(c2)OCCO3)c2oc3ccccc3c2n1	u	-4	0%	i	-36%
O=C(O)c1[nH]n(-c2ccc(S(=O)(=O)O)cc2)c(=O)c1N=Nc1ccc(S(=O)(=O)O)cc1	-7%	x	4%	u	4%
O=C(CN1CCCc2ccccc21)N/N=C/c1ccccc1O	28µM*	40	u	i	-32%
